Data taken from PubChem BioAssay (NCATS).
Records with an inconclusive call do not appear. A call without a number means that no potency is given here. Calls of active or inactive are those of the source. The call rests on the fitted dose curve; in most records, active means well fitted inhibition curve with a large enough effect; inconclusive means small, poorly fitted or top-dose-only effect; inactive means no such curve, though single readings can be large or run the other way.

system: Zika virus NS2B-NS3 protease (linked construct); assay: Primary screen NINDS Rhodamine qHTS for Zika virus inhibitors (AID 1347160); details: purified NS2B-NS3 protease, Rhodamine110 substrate fluorescence; series mostly up to 33.1 µM; further: nearly all actives have a fitted effect of over 55% in size
Summary of the method: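 Purified NS2B-NS3 protease with the NS2B hydrophilic domain joined by a flexible linker (25 nM) in 10 mM Tris-HCl pH 8.0, 0.01% Tween 20, preincubated 15 min at RT with compound; Rhodamine110 peptide substrate 1.5 µM; fluorescence change over 15 min; 4-parameter Hill fit.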

| Structure (SMILES) | Potency |
| --- | --- |
| C/C=C1/CC2C(=O)Nc3cc(O)c(OC)cc3C(=O)N2C1 (centres undefined) | inactive |
| CC1CCC2C(C)(C)C(O)C(O)CC2(C)C12Cc1c(O)cc(CO)c(C=O)c1O2 (centres undefined) | inactive |
| CC(C)c1ccc2c(c1)C(=O)CC1C(C)(C(=O)O)CCCC21C (centres undefined) | inactive |
| COC(=O)C1=CO[C@@H](O[C@@H]2O[C@H](CO)[C@@H](O)[C@H](O)[C@H]2O)[C@H]2[C@@H]1[C@H](O)C[C@]2(C)O | inactive |
| CC(C)=CCC(O)[C@](C)(O)C1[C@H](O)C[C@@]2(C)C3CC=C4C(C[C@H](O)[C@@H](O[C@@H]5O[C@H](CO)[C@@H](O)[C@H](O)[C@H]5O)C4(C)C)[C@]3(C)C(=O)C[C@]12C (some centres undefined) | inactive |
| CC[C@@H](C)[C@H](N)C(=O)N1Cc2ccccc2C1 | inactive |
| CC1(C)CC[C@]2(C(=O)O[C@@H]3O[C@H](CO)[C@@H](O)[C@H](O)[C@H]3O)CC[C@]3(C)C(=CCC4[C@@]5(C)CC[C@H](O[C@H]6O[C@H](CO)[C@@H](O)[C@H](O[C@@H]7O[C@H](CO)[C@@H](O)[C@H](O)[C@H]7O)[C@H]6O)C(C)(C)C5CC[C@]43C)[C@@H]2C1 (some centres undefined) | inactive |
| CC1CC(=O)[C@]2(O)C(C(=O)OCCc3ccc(O)cc3)=CO[C@@H](O[C@@H]3O[C@H](CO)[C@@H](O)[C@H](O)[C@H]3O)[C@H]12 (some centres undefined) | inactive |
| CC1=CC(=O)C(=C(C)C)CC2C(C)(O)CCC12O (centres undefined) | inactive |
| C=C1C[C@@]2(O)O[C@@]3(C[C@H]2C(C)C)[C@@H](C)CC[C@@H]13 | inactive |
| CC(C)CC(=O)OC[C@@]1(O)C[C@@]23CC[C@H]4[C@@](C)(CCC[C@@]4(C)C(=O)O)[C@@H]2CC[C@@H]1C3 | inactive |
| CC1(CO)CCCC2(C)C3COC(=O)C3=CC(O)C12 (centres undefined) | inactive |
| C=C1CC[C@@]2(OC1)O[C@H]1CC3C4CC=C5C[C@@H](O[C@@H]6O[C@@H](C)[C@H](O)[C@@H](O)[C@H]6O)C[C@@H](O[C@@H]6O[C@H](C)[C@H](O)[C@H](O)[C@H]6O[C@@H]6O[C@@H](C)[C@H](O)[C@@H](O)[C@H]6O)[C@]5(C)C4CC[C@]3(C)[C@H]1[C@@H]2C (some centres undefined) | inactive |
| CC1(C)CC[C@]2(C(=O)O)CC[C@]3(C)C(=CCC4[C@@]5(C)CC[C@H](O)C(C)(C)C5CC[C@]43C)C2C1 (some centres undefined) | inactive |
| C/C=C1/[C@H](O[C@@H]2O[C@H](CO)[C@@H](O)[C@H](O)[C@H]2O)OC=C(C(=O)OC)[C@H]1CC(=O)OCCc1ccc(OC(=O)C[C@@H]2C(C(=O)OC)=CO[C@@H](O[C@@H]3O[C@H](CO)[C@@H](O)[C@H](O)[C@H]3O)/C2=C/C)cc1 | inactive |
| CC[C@H](NC(=O)c1c(O)c(-c2ccccc2)nc2ccccc12)c1ccccc1 | inactive |
| CCC/C=C/C=C/C1CC(O)C(O)C(=O)C1CO (centres undefined) | inactive |
| CC(C)=CC[C@H]1O[C@]2(O)C([C@H]3CCC4[C@@]5(C)CC[C@H](O[C@@H]6O[C@H](CO)[C@H](O)[C@H](O[C@@H]7O[C@H](CO)[C@@H](O)[C@H](O)[C@H]7O)[C@H]6O[C@@H]6O[C@@H](C)[C@H](O)[C@@H](O)[C@H]6O)C(C)(C)C5CC[C@@]4(C)[C@]3(C)[C@H]2O)[C@@]1(C)O (some centres undefined) | inactive |
| C[C@@H](c1ccccc1)N(C(N)=NC#N)c1cccc2ncccc12 | inactive |
| CC[C@@H]1[C@H]2CCCCN3C(=O)C[C@H]([C@@H]4[C@H]1OC(=O)[C@H]4C)[C@@H]23 | inactive |

| Structure (SMILES) | Potency |
| --- | --- |
| Cc1c(-c2ccc3c(c2)OCO3)oc2ccc(C(O)C(C)O)cc12 (centres undefined) | inactive |
| O=C(/C=C/c1ccc(O)c(O)c1)OC[C@H]1O[C@@H](OC2CCCCC2O)[C@H](O)[C@@H](O)[C@@H]1O (some centres undefined) | inactive |
| C=C(C(=O)O)[C@@H]1CC[C@H](C)[C@@H]2CC(=O)C(C)=C2C1 | inactive |
| C=CC(C)(O)CC/C=C(\C)C(=O)O[C@@H]1[C@@H](O)[C@H](OC(C)(C=C)CC/C=C(\C)C(=O)O)O[C@H](CO)[C@H]1OC(=O)/C(C)=C/CCC(C)(O)C=C (some centres undefined) | inactive |
| N#Cc1cccc(-c2c[nH]c3ncnc(N4CCOCC4)c23)c1 | inactive |
| C=C(C)C1Cc2c(ccc3c2OCC(c2ccc(O)cc2O)C3)O1 (centres undefined) | inactive |
| CC1=CCC(O)C2(C)CCC3C(C)C(=O)OC3C12 (centres undefined) | inactive |
| Cc1ncc([N+](=O)[O-])n1C[C@H](O)CN1CCOCC1 | inactive |
| C=CCc1cc(OC)c(OC(C)C(O)c2ccc(O)c(OC)c2)c(OC)c1 (centres undefined) | inactive |
| C[C@H]1CC[C@@]2(OC1)O[C@H]1CC3C4CC[C@H]5C[C@@H](O)CC[C@]5(C)C4CC(=O)[C@]3(C)[C@H]1[C@@H]2C (some centres undefined) | inactive |
| C/C(=C\CCC1(C)C2CC3C(C2)C31C)C(=O)O (centres undefined) | inactive |
| C=C(C)[C@@H]1CC[C@]2(CO)CC[C@]3(C)[C@H](CC[C@@H]4[C@@]5(C)CC[C@H](O)C(C)(C)[C@@H]5CC[C@]43C)[C@@H]12 | inactive |
| O=C(Cn1c2ccccc2c2nc3n(c(=O)c21)CCS3)N1CCCC1 | inactive |
| C/C1=C\CC[C@]2(C)O[C@H]2C(=O)c2c(C)coc2C1 | inactive |
| CC1=C2C(=O)C=C(CO)C2C2OC(=O)C(CS(=O)(=O)O)C2C(OC(=O)Cc2ccc(O)cc2)C1 (centres undefined) | inactive |
| Cc1cc(CO)c(O)c(C(=O)CC2CC(=O)NC(=O)C2)c1 | inactive |
| CC1=C2CC(O)(C(C)(C)O)C(O[C@@H]3O[C@H](CO)[C@@H](O)[C@H](O)[C@H]3O)CC(C)C2CC1=O (some centres undefined) | inactive |
| CC(C/C=C/C(C)(C)O)C1CCC(C)(O)C(O)C1 (centres undefined) | inactive |
| CCOC(=O)C1=C(N)Oc2ccc(Cl)cc2C1C(C#N)C(=O)OCC (centres undefined) | inactive |
